{"source": "PubChem BioAssay AID1117361", "about": "(Southern Research Institute, 2015)", "note": "Among all 3,600 compounds or so, about 900 (25%) were called active. How the calls were made is not given here. Only a sample is shown. A call without a number means that no potency is given here. Potency and affinity values are given separately.", "data": [{"molecular_target": "Protein Tat (Human immunodeficiency virus type 1 group M subtype B (isolate HXB2)) (UniProt P04608)", "assay": "HIV-1 Tat–TAR interaction blockers – biochemical, fluorescence polarization, FAM-labeled TAR RNA, counter-screen for Vif-APOBEC3G degradation inhibitor project, dose response (AID 1117361)", "conditions": "Tat-TAR RNA binding; series mostly up to 100 µM", "values": [{"compound": "Nc1nc(SCc2nc3scc(-c4ccccc4)c3c(=O)[nH]2)n[nH]1", "outcome": "inactive"}, {"compound": "S=c1[nH]nc(Cn2nnc3ccccc32)n1-c1ccccc1", "outcome": "inactive"}, {"compound": "COc1ccccc1C(=O)Nc1ccc(-c2nnc(SCC(=O)O)n2C)cc1", "outcome": "inactive"}, {"compound": "Cc1cc(C(=O)NNC(=O)CCC2CCCCC2)c(C)o1", "outcome": "inactive"}, {"compound": "Cc1cc(/C=C2\\SC(=S)NC2=O)c(C)n1C", "outcome": "inactive"}, {"compound": "CCOC(=O)c1c(-c2cccs2)csc1NC(=O)CC(C)C", "outcome": "inactive"}, {"compound": "Cc1c(C=O)c(C=O)c(C)n1Cc1ccccc1", "outcome": "inactive"}, {"compound": "CC(=O)C1CCN(Cc2ccccc2)CC1", "outcome": "inactive"}, {"compound": "Cc1ccc(C(=O)N2CCN(c3ccccc3)CC2)cc1C", "outcome": "inactive"}, {"compound": "O=C(O)c1ccc(N2C(=O)c3cccnc3C2=O)cc1", "outcome": "inactive"}, {"compound": "Cc1ccc(-n2nc(C(=O)O)c3ccccc3c2=O)cc1C", "outcome": "inactive"}, {"compound": "Cc1cc(/C=N/n2cnnc2)c(C)n1-c1cccc(Cl)c1", "outcome": "inactive"}, {"compound": "O=C(OC(C(=O)NCc1cccs1)c1ccccc1Cl)c1ccco1", "note": "(stereo not given)", "outcome": "inactive"}, {"compound": "O=S(=O)(c1cccc2ccccc12)n1nnc2ccccc21", "outcome": "inactive"}, {"compound": "O=C(OCn1cncn1)c1ccc(Cl)cc1Cl", "outcome": "inactive"}, {"compound": "CC(C)(C)OC(=O)N1CCC[C@H]1c1nnc(SC/C=C/c2ccccc2)o1", "outcome": "inactive"}, {"compound": "Clc1ccc(C2=Nn3c(nnc3-c3cc(-c4ccccc4)n[nH]3)SC2)cc1", "outcome": "inactive"}, {"compound": "O=C(O)c1ccc2c(c1)N(Cc1cccc(F)c1)C(=O)CS2", "outcome": "inactive"}, {"compound": "Cc1cc(NS(=O)(=O)c2cc(Cl)sc2Cl)no1", "outcome": "inactive"}, {"compound": "O=C(O)c1cc(-c2ccccc2)on1", "outcome": "inactive"}, {"compound": "COc1ccc(C(=O)N2CCCC(C(=O)N3CCCCCC3)C2)cc1", "note": "(stereo not given)", "outcome": "inactive"}, {"compound": "Cc1ccc(S(=O)(=O)N(C)CC(O)Cn2c3ccccc3c3ccccc32)cc1", "note": "(stereo not given)", "outcome": "inactive"}, {"compound": "COc1cc(/C=C2/C(=O)N(c3ccc(Br)cc3)N=C2C)cc(OC)c1OC", "outcome": "inactive"}, {"compound": "CC(=O)Nc1ccc(OCC(=O)N2CCc3ccccc3C2)cc1", "outcome": "inactive"}, {"compound": "CCn1ncc(/C=C/C(=O)NCc2cn(C)nc2C)c1C", "outcome": "inactive"}, {"compound": "Cn1c(=O)cc(SCC(=O)NCCCN2CCOCC2)c2ccccc21", "outcome": "inactive"}, {"compound": "O=C(c1ccccc1)N1CCN(c2ccc(Cl)cc2)CC1", "outcome": "inactive"}, {"compound": "Cc1ccc(-c2nc(-c3ccccc3)no2)cc1", "outcome": "inactive"}, {"compound": "Cc1cccc(C)c1NC(=O)Cn1c(=O)n(CCCC(=O)NCc2ccco2)c(=O)c2sccc21", "outcome": "inactive"}, {"compound": "NS(=O)(=O)c1ccc(N=Nc2ccc(=O)[nH]c2O)cc1", "outcome": "inactive"}, {"compound": "COc1cc(NC(=O)CSCC(=O)N(C)C2CCCCC2)cc(OC)c1", "outcome": "inactive"}, {"compound": "Cc1ccccc1OCC(=O)OCC(=O)c1ccc(OC(=O)c2ccccc2)cc1", "outcome": "inactive"}, {"compound": "Cc1ccc(Nc2nc(C(=O)NCc3ccco3)cs2)cc1", "outcome": "inactive"}, {"compound": "c1coc(CNc2nc(-c3cccs3)cs2)c1", "outcome": "inactive"}, {"compound": "COCCOC(=O)CC1=NC(=O)CS1", "outcome": "inactive"}, {"compound": "Cc1cc(C(F)F)n2ncc(C(=O)NCc3ccccc3C(F)(F)F)c2n1", "outcome": "inactive"}, {"compound": "Cc1cc(C)c(Cc2c(C)nc3c(C(=O)NCc4ccco4)cnn3c2C)c(C)c1", "outcome": "inactive"}, {"compound": "COc1cc(OC)cc(C(=O)NC(=S)N2CCN(c3ccc(C(F)(F)F)cc3[N+](=O)[O-])CC2)c1", "outcome": "inactive"}, {"compound": "CSCCC(NC(N)=O)C(=O)NCc1ccc(Cl)cc1", "note": "(stereo not given)", "outcome": "inactive"}, {"compound": "COc1ccc(N2C(=O)CC(Sc3nc(C)c4c(n3)CCCC4)C2=O)cc1", "note": "(stereo not given)", "outcome": "inactive"}, {"compound": "O=S(=O)(c1ccc(S(=O)(=O)N2CCCC2)cc1)N1CCCCCC1", "outcome": "inactive"}, {"compound": "CC(C)(C)c1ccc(S(=O)(=O)N2CCCCC2)cc1", "outcome": "inactive"}, {"compound": "CC1=C(C(=O)OCCOc2ccccc2)C(c2ccc(C)o2)C2=C(CC(C)(C)CC2=O)N1", "note": "(stereo not given)", "outcome": "inactive"}, {"compound": "CCN(CC)S(=O)(=O)N1CCC(C(=O)NCC2COc3ccccc3O2)CC1", "note": "(stereo not given)", "outcome": "inactive"}, {"compound": "N/C(=N\\OC(=O)COc1ccc([N+](=O)[O-])cc1)c1cccnc1", "outcome": "inactive"}, {"compound": "O=C(NCc1cccc(F)c1)C1CCN(S(=O)(=O)Cc2ccccc2)CC1", "outcome": "inactive"}, {"compound": "O=C(CSc1nnc(Cc2ccc(Cl)cc2)o1)Nc1ccccc1", "outcome": "inactive"}, {"compound": "CC1CCCC(NC(=O)Cn2cc3c(n2)CCCCC3)C1C", "note": "(stereo not given)", "outcome": "inactive"}, {"compound": "COCCn1cc(C(=O)NCc2cccs2)c2c3ccccc3n(C)c2c1=O", "outcome": "inactive"}, {"compound": "Cc1ccc2c(c1)N=C(c1ccc(Cl)cc1)CO2", "outcome": "inactive"}, {"compound": "COc1ccc(NC(=O)Nc2cccs2)cc1OC", "outcome": "inactive"}, {"compound": "CCOC(=O)C1CCCN(c2c(NCCN(CC)c3ccccc3)c(=O)c2=O)C1", "note": "(stereo not given)", "outcome": "inactive"}, {"compound": "CCOC(=O)C1CCCN(C(=O)c2ccc3c(c2)OCO3)C1", "note": "(stereo not given)", "outcome": "inactive"}, {"compound": "COc1cc(C(=O)Oc2cccc(Nc3ncnc4ccccc34)c2)cc(OC)c1OC", "outcome": "inactive"}, {"compound": "COc1ccc2c(c1)C1CC(C)(NC(=O)C1C(=O)c1ccccc1)O2", "note": "(stereo not given)", "outcome": "inactive"}, {"compound": "COc1ccc(/C=N/N=C2/NC(=O)C(c3ccccc3)S2)c(OC)c1", "note": "(stereo not given)", "outcome": "inactive"}, {"compound": "COc1cc(/C=N/N=C2/NC(=O)C(c3ccccc3)S2)ccc1O", "note": "(stereo not given)", "outcome": "inactive"}, {"compound": "Cc1[nH]c2ccccc2c1C(=O)CN1C(=O)NC(C)(c2ccc(Cl)cc2Cl)C1=O", "note": "(stereo not given)", "outcome": "inactive"}, {"compound": "CCN(CC(=O)NCc1cccs1)C(=O)c1ccc([N+](=O)[O-])o1", "outcome": "inactive"}, {"compound": "CN(CC(=O)Nc1cccc(F)c1)C(=O)c1cc(-c2ccco2)nc2ccccc12", "outcome": "inactive"}, {"compound": "COc1ccc(C(=O)Nc2cccnc2)cc1S(=O)(=O)N1CCOCC1", "outcome": "inactive"}, {"compound": "COc1ccc(-c2cc(C(=O)N(C)CC(=O)Nc3ccccc3Br)c3ccccc3n2)cc1OC", "outcome": "inactive"}, {"compound": "COc1cccc(NC(=O)CN(C)C(=O)CCCc2nc3ccccc3s2)c1", "outcome": "inactive"}, {"compound": "COc1ccc(OC)c(NC(=O)COC(=O)c2ccc(OC)c(S(=O)(=O)N3CCOCC3)c2)c1", "outcome": "inactive"}, {"compound": "Cc1cc(C)n2nc(C(=O)OCC(=O)N(C)CC(=O)Nc3ccc(F)cc3)nc2n1", "outcome": "inactive"}, {"compound": "CC(=NC1CCCC1)c1c(C)[nH]n(-c2nc3ccccc3s2)c1=O", "outcome": "inactive"}, {"compound": "c1ccc(-c2cc(-c3nnc4n3N=C(c3ccc5ccccc5c3)CS4)[nH]n2)cc1", "outcome": "inactive"}, {"compound": "O=[N+]([O-])c1cccc(/C(=N/N=C/c2ccccc2Br)C23CN4CN(CN(C4)C2)C3)c1", "outcome": "inactive [at 50 µM]"}, {"compound": "COC(=O)c1c(NC(=O)COC(=O)c2ccc(NC(=O)CC#N)cc2)sc2c1CCCCC2", "outcome": "inactive"}, {"compound": "O=C(CSc1nc2cc([N+](=O)[O-])ccc2n1-c1ccccc1)NCc1ccc2c(c1)OCO2", "outcome": "inactive"}, {"compound": "CCCc1ccc(-c2csc(NC(=O)Cc3cccs3)n2)cc1", "outcome": "inactive"}, {"compound": "COC(=O)C1=C(N)Oc2cc(C)n(Cc3cccnc3)c(=O)c2C1c1cccc(OC)c1OC", "note": "(stereo not given)", "outcome": "inactive"}, {"compound": "O=C(OCN1C(=O)c2ccccc2C1=O)C1CCCCC1", "outcome": "inactive"}, {"compound": "COc1cc(-c2n[nH]c(=O)o2)cc(OC)c1OC", "outcome": "inactive"}, {"compound": "COC(=O)/C(=C\\Nc1ccccc1)NC(=O)c1ccc(Cl)cc1Cl", "outcome": "inactive"}, {"compound": "CCOc1ccc2nc(NC(=O)CN3CCN(c4ccccn4)CC3)sc2c1", "outcome": "inactive"}, {"compound": "CC1=C(C(=O)OC2CCCCC2)C(c2ccc(C)o2)C2=C(CCCC2=O)N1", "note": "(stereo not given)", "outcome": "inactive"}, {"compound": "CCOc1ccc(N(C(C)C(=O)NC2CCCCCC2)S(C)(=O)=O)cc1", "note": "(stereo not given)", "outcome": "inactive"}, {"compound": "CC(NC(=O)/C(C#N)=C/c1cn[nH]c1-c1ccccc1)c1ccccc1", "note": "(stereo not given)", "outcome": "inactive"}, {"compound": "CCCC[C@@H]1CNC(=S)N1CCc1cccc2ccccc12", "outcome": "inactive"}, {"compound": "Cc1nn(Cc2ccc(F)cc2)c(C)c1NC(=O)c1noc2c1CCc1ccccc1-2", "outcome": "inactive"}, {"compound": "N=c1ccn(Cc2ccc(Cl)cc2)cc1", "outcome": "inactive"}, {"compound": "C=CCc1c(C)nc(C)nc1N/N=C/c1ccc(F)cc1", "outcome": "inactive"}, {"compound": "COCCNC(=S)c1ccc(OC)cc1", "outcome": "inactive"}, {"compound": "CCN(CC)S(=O)(=O)c1ccc(C(=O)NCc2n[nH]c(=S)n2-c2ccccc2OC)cc1", "outcome": "inactive"}, {"compound": "Clc1ccc2nc3ccccn3c2c1", "outcome": "inactive"}, {"compound": "Cc1ccc(N=Cc2nc(-c3ccco3)oc2O)cc1", "outcome": "inactive"}, {"compound": "O=C(NC1CCCCC1)n1c(=O)oc2cc(S(=O)(=O)N3CCCCC3)ccc21", "outcome": "inactive"}, {"compound": "CC(C)Cn1c(N)c(C(=O)NCc2cccs2)c2nc3ccccc3nc21", "outcome": "inactive"}, {"compound": "COC(=O)c1ccc(-n2nnnc2SCC(=O)Nc2cc(OC)ccc2OC)cc1", "outcome": "inactive"}, {"compound": "CCOC(=O)N1CCC(N2Cc3cccc(C(=O)Nc4cc(F)ccc4F)c3C2=O)CC1", "outcome": "inactive"}, {"compound": "CC1(C)CC(=O)C=C(Nc2ccccc2NC(=O)c2cnccn2)C1", "outcome": "inactive"}, {"compound": "CCC(C)NS(=O)(=O)c1ccc(NS(=O)(=O)c2ccc(F)cc2)cc1", "note": "(stereo not given)", "outcome": "inactive"}, {"compound": "O=C(CCc1c[nH]c2ccccc12)N1CCN(c2ccc(O)cc2)CC1", "outcome": "inactive"}, {"compound": "CC(C)CN1C(=O)c2ccc(C(=O)Nc3ccc(O)cc3C(=O)O)cc2C1=O", "outcome": "inactive"}, {"compound": "COC(=O)c1c(NC(=O)CC2NCCNC2=O)sc2c1CCCC2", "note": "(stereo not given)", "outcome": "inactive"}, {"compound": "Cc1nn(CC(=O)Nc2ccccn2)c(C)c1Br", "outcome": "inactive"}, {"compound": "CCOCCCNC(=O)C1CCN(S(=O)(=O)CC)CC1", "outcome": "inactive"}, {"compound": "CCOC(=O)C(C)N1C(=O)S/C(=C\\c2ccc(-c3ccccc3C(=O)O)o2)C1=O", "note": "(stereo not given)", "outcome": "inactive"}, {"compound": "COc1cc(C(=O)Nc2cccc(-c3nc4ncccc4o3)c2C)cc(OC)c1OC", "outcome": "inactive"}, {"compound": "CCC1(C(N)=O)CC2C=CC1C2", "note": "(stereo not given)", "outcome": "inactive"}, {"compound": "CCOC(=O)C(C)Sc1nnc2n1C(C)(C)Cc1ccccc1-2", "note": "(stereo not given)", "outcome": "inactive"}, {"compound": "O=S1(=O)CCC(N2CCOCC2)C1", "note": "(stereo not given)", "outcome": "inactive"}, {"compound": "CCOC(=O)/C=C1\\SC(C)C(=O)N1CC(=O)N(CCC#N)c1ccccc1", "note": "(stereo not given)", "outcome": "inactive"}, {"compound": "COc1ccc(OC)c(-n2cnnn2)c1", "outcome": "inactive"}, {"compound": "COc1ccc(C2=NO[C@@H]3C(=O)N(c4ccc(C)cc4C)C(=O)[C@H]23)cc1OC", "outcome": "inactive"}, {"compound": "CC(C)(C)NC(=O)C1N(c2cccnc2)C(=O)C2C(C(=O)Nc3ccccc3F)C3(C)C=CC21O3", "note": "(stereo not given)", "outcome": "inactive"}, {"compound": "COc1ccc(OC)c(NC(=O)CSc2nnc(C)n2Cc2ccccc2)c1", "outcome": "inactive"}, {"compound": "Cc1cc(SCC(=O)NCCCN2CCCC2=O)nc2ccccc12", "outcome": "inactive"}, {"compound": "O=C(NCCN1CCOCC1)c1cc(-c2ccc(Br)cc2)on1", "outcome": "inactive"}]}]}
